Experimental data taken from PubChem BioAssay (NCATS).
Records with an inconclusive call do not appear. Calls come from the whole dose curve; as a rule, active = well fitted inhibition curve with a large enough effect; inconclusive = small, poorly fitted or top-dose-only effect; inactive = flat fitted curve, though single readings scatter.

test: qHTS profiling for inhibitors of Plasmodium falciparum proliferation (AID 504749);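 note: 0% = DMSO vehicle and full inhibition = artemisinin control; nearly all actives have a fitted effect of over 60% in size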; conditions: P. falciparum in erythrocytes, SYBR Green DNA, 72 h; at 28.7 µM (top of the series); parasite line A
Summary of the method: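 Readout was DNA-dye fluorescence from lysed cultures, ex 485/em 535 nm. Parasitized red cells had grown 72 h with compound; data scaled between 0.29 uM artemisinin and DMSO wells and corrected using vehicle-only plates.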

activity, negative = inhibition, inactive:
Cc1ccc(S(=O)(=O)NC(=O)NC(C)Cc2ccccc2)cc1 (centres undefined) 7.07%
OCCOC[C@H]1O[C@H](OCCO)[C@H](OCCO)[C@@H](OCCO)[C@@H]1OCCO (tested in a mixture with another compound) 3.32%
C[S+](C)CC[C@H](N)C(=O)O 2.14%
CC[C@@H]1/C=C(\C)C[C@H](C)C[C@H](OC)[C@H]2O[C@@](O)(C(=O)C(=O)N3CCCC[C@H]3C(=O)O[C@H](/C(C)=C/[C@@H]3CC[C@H](Cl)[C@H](OC)C3)[C@H](C)[C@@H](O)CC1=O)[C@H](C)C[C@@H]2OC 10.4%
NC(=O)C1CC2(NC(=O)NC2=O)c2cc(F)ccc2O1 (centres undefined) 9.13%
CN1[C@@H]2CC[C@@H]1CC(OC(=O)[C@H](CO)c1ccccc1)C2 (some centres undefined) 1.09%
CCCCCCCCCCCC(=O)OCC(O)C1OCC(O)C1O (centres undefined) -2.73%
C/C1=C2/[N-]C(C(CC(N)=O)[C@@]2(C)CCC(=O)NCC(C)OP(=O)([O-])O[C@H]2[C@@H](O)[C@@H](n3cnc4cc(C)c(C)cc43)O[C@@H]2CO)[C@]2(C)N=C(/C(C)=C3N=C(/C=C4N=C1C(CCC(N)=O)C\4(C)C)[C@@H](CCC(N)=O)[C@]\3(C)CC(N)=O)[C@@H](CCC(N)=O)[C@]2(C)CC(N)=O.CC(=O)O.[Co] (some centres undefined) -2.13%
CC1(C)OC[C@@H]2O[C@@]3(C(=O)O)OC(C)(C)O[C@@H]3[C@@H]2O1 1.64%
Cc1ccccc1N1C(=O)c2cc(N)ccc2N/C1=C\F -6.61%
O=C1C(I)=CC(=C(c2cc(I)c(O)c(I)c2)c2ccccc2C(=O)O)C=C1I 1.17%
NC(=O)NC(CCC(=O)O)C(=O)O (centres undefined) -0.405%
CC(=O)OCC(=O)[C@@]1(O)CCC2C3C[C@H](C)C4=CC(=O)C=CC4(C)C3C(O)CC21C (some centres undefined) 2.49%
CC1(C)C2CC[C@]1(C)[C@@H](O)C2 6.51%
OCC1O[C@H](Oc2ccc(O)cc2)C(O)C(O)C1O (some centres undefined) -4.75%
Nc1nc(F)nc2c1ncn2[C@@H]1O[C@H](CO)[C@@H](O)[C@H]1O 9.43%
CC1OC(OC2CCC3(C)C(CCC4C3CC(O)C3(C)C(C5=CC(=O)OC5)CCC43O)C2)CC(O)C1OC1CC(O)C(OC2CC(O)C(OC3OC(CO)C(O)C(O)C3O)C(C)O2)C(C)O1 (centres undefined) 13.2%
CC1OC(OCC2OC(Oc3c(-c4ccc(OCCO)c(OCCO)c4)oc4cc(OCCO)cc(O)c4c3=O)C(O)C(O)C2O)[C@@H](O)C(O)C1O (some centres undefined) -11%

same assay, conditions: P. falciparum in erythrocytes, SYBR Green DNA, 72 h; at 28.7 µM (top of the series); parasite line B

activity, negative = inhibition, inactive:
CCCCCCCCCCCCCCCC(=O)OC[C@H](O)[C@H]1OC[C@@H](O)[C@@H]1O -6.82%
C[C@H]1OC(OC2C(O)[C@@H](O)C(OC3C(O)[C@@H](O)C(O)O[C@@H]3CO)O[C@@H]2CO)[C@H](O)C(O)C1N[C@H]1C=C(CO)[C@@H](O)[C@H](O)C1O (some centres undefined) 11.4%
CCN(CC)CC(=O)Nc1c(C)cc(C)cc1C 6.57%
NC(=O)c1ncn(C2OC(CO)C(O)C2O)c1N (centres undefined) 6.51%
CC1(Cn2ccnn2)[C@H](C(=O)O)N2C(=O)C[C@H]2S1(=O)=O (some centres undefined) 0.438%
CN(C)CC/C=C1\c2ccccc2COc2ccc(CC(=O)O)cc21 -5.49%
CCCC(=O)O[C@]1(C(=O)COC(C)=O)CC[C@H]2C3C[C@H](F)C4=CC(=O)C=CC4(C)[C@@]3(F)[C@@H](O)CC21C (some centres undefined) -24.8%
OCCN1CC(O)C(O)C(O)C1CO (centres undefined) 21.3%
CC(CCC(=O)O)C1CCC2C3C(=O)C[C@@H]4CC(=O)CC[C@@]4(C)C3CC(=O)[C@]12C (some centres undefined) 1.51%
O=C(OC[C@@H]1O[C@@](O)(COC(=O)c2cccnc2)[C@H](OC(=O)c2cccnc2)[C@H]1OC(=O)c1cccnc1)c1cccnc1 -0.864%
O=[N+]([O-])O[C@H]1CO[C@H]2[C@@H]1OC[C@H]2O -1.17%
COc1cccc(OC)c1C(=O)NC1C(=O)N2C1SC(C)(C)C2C(=O)O (centres undefined) -9.69%
NC[C@@H]1O[C@H](OC2[C@@H](CO)O[C@@H](OC3[C@H](O)[C@H](N)C[C@H](N)[C@H]3OC3O[C@H](CO)[C@@H](O)[C@H](O)[C@@H]3N)[C@H]2O)C(N)[C@H](O)[C@@H]1O (some centres undefined) 20%
Cc1ccc(S(=O)(=O)NC(=O)NC(C)Cc2ccccc2)cc1 (centres undefined) 4.66%
OCCOC[C@H]1O[C@H](OCCO)[C@H](OCCO)[C@@H](OCCO)[C@@H]1OCCO (tested in a mixture with another compound) 1.14%
C[S+](C)CC[C@H](N)C(=O)O 12.4%
CC[C@@H]1/C=C(\C)C[C@H](C)C[C@H](OC)[C@H]2O[C@@](O)(C(=O)C(=O)N3CCCC[C@H]3C(=O)O[C@H](/C(C)=C/[C@@H]3CC[C@H](Cl)[C@H](OC)C3)[C@H](C)[C@@H](O)CC1=O)[C@H](C)C[C@@H]2OC 3.17%
NC(=O)C1CC2(NC(=O)NC2=O)c2cc(F)ccc2O1 (centres undefined) 7.45%
CN1[C@@H]2CC[C@@H]1CC(OC(=O)[C@H](CO)c1ccccc1)C2 (some centres undefined) 2.23%
CCCCCCCCCCCC(=O)OCC(O)C1OCC(O)C1O (centres undefined) 8.41%
C/C1=C2/[N-]C(C(CC(N)=O)[C@@]2(C)CCC(=O)NCC(C)OP(=O)([O-])O[C@H]2[C@@H](O)[C@@H](n3cnc4cc(C)c(C)cc43)O[C@@H]2CO)[C@]2(C)N=C(/C(C)=C3N=C(/C=C4N=C1C(CCC(N)=O)C\4(C)C)[C@@H](CCC(N)=O)[C@]\3(C)CC(N)=O)[C@@H](CCC(N)=O)[C@]2(C)CC(N)=O.CC(=O)O.[Co] (some centres undefined) -2.9%
CC1(C)OC[C@@H]2O[C@@]3(C(=O)O)OC(C)(C)O[C@@H]3[C@@H]2O1 11.5%
Cc1ccccc1N1C(=O)c2cc(N)ccc2N/C1=C\F -18.2%
O=C1C(I)=CC(=C(c2cc(I)c(O)c(I)c2)c2ccccc2C(=O)O)C=C1I -0.638%
NC(=O)NC(CCC(=O)O)C(=O)O (centres undefined) 3.49%
CC(=O)OCC(=O)[C@@]1(O)CCC2C3C[C@H](C)C4=CC(=O)C=CC4(C)C3C(O)CC21C (some centres undefined) 4.17%
CC1(C)C2CC[C@]1(C)[C@@H](O)C2 12%
OCC1O[C@H](Oc2ccc(O)cc2)C(O)C(O)C1O (some centres undefined) 1.5%
Nc1nc(F)nc2c1ncn2[C@@H]1O[C@H](CO)[C@@H](O)[C@H]1O 14.2%
CC1OC(OC2CCC3(C)C(CCC4C3CC(O)C3(C)C(C5=CC(=O)OC5)CCC43O)C2)CC(O)C1OC1CC(O)C(OC2CC(O)C(OC3OC(CO)C(O)C(O)C3O)C(C)O2)C(C)O1 (centres undefined) -5.12%
CC1OC(OCC2OC(Oc3c(-c4ccc(OCCO)c(OCCO)c4)oc4cc(OCCO)cc(O)c4c3=O)C(O)C(O)C2O)[C@@H](O)C(O)C1O (some centres undefined) 4.27%
